Data taken from PubChem BioAssay AID686971 (National Center for Advancing Translational Sciences (NCATS), 2013).
About 7,500 (2.1%) of roughly 360,000 compounds were called active. Another 8% or so got no clear call; they are omitted. What follows is part of a selection rich in actives, with near analogues and random picks from the rest. Values without a mark were called inactive. Calls come from the whole dose curve; as a rule, active = well fitted cell-killing curve with a large enough effect; inconclusive = small, poorly fitted or top-dose-only effect, or effect the other way, or another doubt; inactive = no such curve, though single readings can be large or run the other way.

assay: qHTS for induction of synthetic lethality in tumor cells producing 2HG: qHTS for the HT-1080-IDH1KD cell line; conditions: HT-1080 IDH1 knockdown viability, ATP luminescence, 48 h; series mostly up to 46.1 µM; activity, negative = toxicity: at the top concentration;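 for activity, negative = toxicity: 0% = DMSO wells and -100% = cell-free medium wells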
Method in brief: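 In this qHTS, HT-1080 cells depleted of IDH1 are exposed for 48 h at 37 °C to compound titrations. Toxicity is scored from CellTiter-Glo luminescence, with DMSO as full viability and medium alone as none.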
Potency is the fitted concentration of half-maximal effect.

**Q.** With `COc1ccc(-c2cc(C)nc3nc(N)nn23)cc1` as the compound, how does the “activity, negative = toxicity” value read?
**A.** The value was -1.58%.

**Q.** Which “activity, negative = toxicity” value does the source give for `CC1CN(C(=O)c2cccc(NS(=O)(=O)c3ccc(Br)cc3)c2)CC(C)O1` (centres undefined) here?
**A.** Its value is -2.09%.

**Q.** Which “activity, negative = toxicity” value does the source give for `Cc1ccc(Cn2c(C)c(C(=O)NCc3ccccc3C(F)(F)F)sc2=O)cc1` here?
**A.** Its value is 5.39%.

**Q.** For `OC[C@@H]1CN(Cc2ccc(F)cc2)C[C@H](n2cnc3c(NC4CCCC4)ncnc32)O1`, which “activity, negative = toxicity” value is on record?
**A.** The value was 16.5%.

**Q.** With `COC(=O)c1ccccc1N=NNc1ccc([N+](=O)[O-])cc1` as the compound, how does the “activity, negative = toxicity” value read?
**A.** Its value is 5.48%.

**Q.** With `CN1OC[C@@H]2CN[C@H](c3ccc(-c4ccccc4)cc3)C[C@@H]21` as the compound, how does the “activity, negative = toxicity” value read?
**A.** The value was -1.25%.

**Q.** For `CCCOc1ccc(C2NC(=O)NC(c3ccccc3)=C2C(C)=O)cc1OCC` (centres undefined), which “activity, negative = toxicity” value is on record?
**A.** The value was -22.4%.

**Q.** With `COc1ccc(NC(=O)CCCOc2ccc(C(C)=O)cc2)cc1S(=O)(=O)N1CCCCC1` as the compound, how does the “activity, negative = toxicity” value read?
**A.** The value was -11.2%.

**Q.** With `O=C(CN1CCCCC1)N1c2ccccc2Sc2ccc(C(F)(F)F)cc21` as the compound, how does the “activity, negative = toxicity” value read?
**A.** The value was -9.16%.

**Q.** Which Potency does the source give for `COc1cccc(CNc2nc(NCc3cccs3)nc3ccsc23)c1` here?
**A.** The Potency was 23.1 µM (active).

**Q.** For `CCOc1ccccc1NC(=O)Cn1nnc(C(=O)NCc2cccs2)c1N`, which Potency is on record?
**A.** Its Potency is 0.411 µM (active).

**Q.** With `COc1ccccc1-c1cc(NC(C)=O)c2ncc(-c3ccc(F)cc3)n2c1` as the compound, how does the “activity, negative = toxicity” value read?
**A.** The value was -16.8%.

**Q.** Which “activity, negative = toxicity” value does the source give for `CCCCCCN1CCN(C2CN(Cc3cn(Cc4ccc(F)cc4)nn3)S(=O)(=O)C2)CC1` (centres undefined) here?
**A.** Its value is -1.26%.

**Q.** With `CCOC(=O)C1C(C)C(C(C)(C)C)N(S(=O)(=O)c2ccc(C)cc2)C1c1ccccc1` (centres undefined) as the compound, how does the “activity, negative = toxicity” value read?
**A.** Its value is -24.4%.

**Q.** For `CCC(C)N(C(=O)CSc1nnnn1-c1ccccc1OC)C1CCS(=O)(=O)C1` (centres undefined), which “activity, negative = toxicity” value is on record?
**A.** The value was 2.01%.

**Q.** With `COc1ccc(-c2c(C)cc3oc(=O)cc(-c4ccccc4)c3c2C)cc1F` as the compound, how does the “activity, negative = toxicity” value read?
**A.** The value was 13.4%.

**Q.** For `CC(C)c1ccc2c(c1)c(SC(C)(C)C)c(CC(C)(C)C(=O)O)n2Cc1ccc(Cl)cc1`, which Potency is on record?
**A.** The Potency was 18.4 µM (active).

**Q.** With `Cc1cccc(CN2CCC(CNC(=O)Nc3ccc(F)c(Cl)c3)CC2)c1` as the compound, how does the Potency read?
**A.** Its Potency is 14.6 µM (active).

**Q.** Which “activity, negative = toxicity” value does the source give for `COc1ccc(C(O)C(O)(C(=O)OC(C)C)c2ccc(C)cc2)cc1` (centres undefined) here?
**A.** The value was -1.24%.

**Q.** Which “activity, negative = toxicity” value does the source give for `O=C(NOCc1ccccc1)c1cccc([N+](=O)[O-])c1` here?
**A.** Its value is 16.1%.

**Q.** With `COC(=O)c1ccccc1NS(=O)(=O)c1ccc2[nH]c(=O)[nH]c2c1` as the compound, how does the “activity, negative = toxicity” value read?
**A.** Its value is 6.48%.

**Q.** With `CCOC(=O)c1ccc(NC(=O)c2cccnc2)cc1` as the compound, how does the Potency read?
**A.** The Potency was 14.6 µM (active).

**Q.** For `CCOC(=O)N1C(=O)C[C@](Sc2ccc(C)cc2)(C(=O)OC)[C@H]1c1ccccc1`, which “activity, negative = toxicity” value is on record?
**A.** The value was 0.152%.

**Q.** For `CC1C(=O)N(Cc2cn(Cc3ccco3)nn2)CCS(=O)(=O)N1Cc1ccc(-c2cccc(CO)c2)cc1` (centres undefined), which “activity, negative = toxicity” value is on record?
**A.** The value was -0.032%.

**Q.** Which “activity, negative = toxicity” value does the source give for `CCc1nc2ccc(C(=O)Nc3ccc(OC)c(OC)c3)cn2c1N(C)C(=O)c1cccc(OC)c1` here?
**A.** The value was 2.78%.

**Q.** For `C/C(=N\NC(=O)Cc1ccc(Cl)cc1)c1ccccn1`, which Potency is on record?
**A.** The Potency was 2.51 µM (active).

**Q.** For `Cc1ccc(C(=O)Nc2ccc(NC(=O)c3cccs3)cc2)c(C)c1`, which Potency is on record?
**A.** The Potency was 16.4 µM (active).

**Q.** Which “activity, negative = toxicity” value does the source give for `CC1(c2cccc(Br)c2)NC(=O)N(CC(=O)NCCC2=CCCCC2)C1=O` (centres undefined) here?
**A.** Its value is -4.72%.

**Q.** Which “activity, negative = toxicity” value does the source give for `COc1cccc(C(=O)Nc2nnc(S(=O)(=O)N3CCCCC3)s2)c1` here?
**A.** The value was -13%.

**Q.** With `CC(=O)OC[C@@H]1CN(Cc2ccccc2)C[C@H](n2cnc3c(NCc4ccco4)ncnc32)O1` as the compound, how does the “activity, negative = toxicity” value read?
**A.** The value was 19.6%.

**Q.** Which “activity, negative = toxicity” value does the source give for `CCOC(=O)C1CCCN(C(=O)c2ccc(C)c(F)c2)CC1` (centres undefined) here?
**A.** The value was 1.99%.

**Q.** With `CS(=O)(=O)N(CC(O)Cn1c2ccccc2c2ccccc21)c1cccc2ccccc12` (centres undefined) as the compound, how does the Potency read?
**A.** Its Potency is 20.6 µM (active).

**Q.** Which “activity, negative = toxicity” value does the source give for `COc1ccccc1NC(=O)[C@H](COCc1ccccc1)NC(=O)OC(C)(C)C` here?
**A.** The value was -8.92%.

**Q.** For `CCc1nc2c(OCCOc3ccccc3)cccn2c1N(C)C(=O)c1cccs1`, which “activity, negative = toxicity” value is on record?
**A.** Its value is 5.52%.

**Q.** Which “activity, negative = toxicity” value does the source give for `CCOC(=O)N1CCN(S(=O)(=O)c2ccc(OC)cc2)CC1` here?
**A.** The value was -2.16%.

**Q.** Which “activity, negative = toxicity” value does the source give for `CC1=C(C(=O)N2CCOCC2)CC(CC(=O)NCc2cccc3ccccc23)C(=O)N1CCC1=CCCCC1` (centres undefined) here?
**A.** Its value is -3.06%.

**Q.** With `C[C@H]1CN([C@@H](C)CO)C(=O)c2cc(C3=CCCCC3)cnc2O[C@@H]1CN(C)C(=O)Cc1ccccc1` as the compound, how does the “activity, negative = toxicity” value read?
**A.** Its value is -8.68%.

**Q.** Which “activity, negative = toxicity” value does the source give for `C[C@@H]1CN([C@@H](C)CO)C(=O)c2cc(Br)cnc2O[C@H]1CN(C)Cc1ccc(-c2ccccc2)cc1` here?
**A.** Its value is -28.2%.

**Q.** With `NC(c1ccccc1)c1csc(NC(=O)Nc2cccc(C(F)(F)F)c2)n1` (centres undefined) as the compound, how does the “activity, negative = toxicity” value read?
**A.** The value was -27%.

**Q.** For `CC(=O)Oc1ccc(Cn2c(C)c(C(=O)NCc3ccc(C#N)cc3)sc2=O)cc1`, which “activity, negative = toxicity” value is on record?
**A.** Its value is -23%.

**Q.** Which “activity, negative = toxicity” value does the source give for `COc1cccc(-n2c(SCC(=O)NC3CCS(=O)(=O)C3)nc3ccccc3c2=O)c1` (centres undefined) here?
**A.** Its value is 0.884%.

**Q.** Which “activity, negative = toxicity” value does the source give for `O=C(COC(=O)c1ccc(S(=O)(=O)N2CCCCCC2)cc1)Nc1ccccc1C(F)(F)F` here?
**A.** Its value is -2.66%.

**Q.** For `Cc1ccccc1-c1nc(NC(C)C)nc2cc(-c3ccccc3)sc12`, which “activity, negative = toxicity” value is on record?
**A.** Its value is -18.6%.

**Q.** With `CCc1ccccc1NC(=O)CSc1nnc([C@@H](NC(=O)OC(C)(C)C)C(C)CC)o1` (some centres undefined) as the compound, how does the “activity, negative = toxicity” value read?
**A.** Its value is 6.33%.

**Q.** With `Clc1cccc(-c2nc(NCC3CCCO3)c3ccccc3n2)c1` (centres undefined) as the compound, how does the “activity, negative = toxicity” value read?
**A.** Its value is -27.2%.

**Q.** Which “activity, negative = toxicity” value does the source give for `Cc1ccc(-c2c(N)nc3ncccn23)cc1` here?
**A.** The value was 9.85%.

**Q.** For `CC(C)CN1CCC1(C)C(=O)Nc1ccc(OC(F)F)cc1` (centres undefined), which “activity, negative = toxicity” value is on record?
**A.** Its value is 2.39%.

**Q.** Which “activity, negative = toxicity” value does the source give for `O=C(NCc1cccnc1)c1cc(C2CCCN(C(=O)C3CCCCC3)C2)on1` (centres undefined) here?
**A.** The value was 0.399%.

**Q.** Which Potency does the source give for `Cc1ccc(NNC(=O)C2CCC2)cc1C` here?
**A.** Its Potency is 7.31 µM (active).

**Q.** With `CCC(CO)Oc1cc(NCc2ccccc2)c2ncn(C3CCCC3)c2c1` (centres undefined) as the compound, how does the “activity, negative = toxicity” value read?
**A.** The value was -20.2%.

**Q.** With `Cc1ccc(C(=O)OCC(=O)NC2CCCCCCC2)cc1C` as the compound, how does the “activity, negative = toxicity” value read?
**A.** Its value is 14.4%.

**Q.** For `O=C(Nc1ccccc1Cl)/C(Cl)=C(\Cl)S(=O)c1ccccc1` (centres undefined), which Potency is on record?
**A.** Its Potency is 6.51 µM (active).

**Q.** For `COc1cccc(NC(=O)C2(C)CCN2C(=O)CCC2CCCC2)c1` (centres undefined), which “activity, negative = toxicity” value is on record?
**A.** The value was -5.46%.

**Q.** With `O=[N+]([O-])c1ccccc1/C=C/CN1CCC(O)CC1` as the compound, how does the “activity, negative = toxicity” value read?
**A.** The value was -1.05%.

**Q.** For `COC(=O)[C@H](CCSC)NC(=O)Nc1ccc(OC)cc1`, which “activity, negative = toxicity” value is on record?
**A.** Its value is 15%.

**Q.** With `COc1ccc(CCNCc2c(-c3ccccc3)n(C)c3ccccc23)cc1` as the compound, how does the Potency read?
**A.** The Potency was 14.6 µM (active).

**Q.** For `Cc1ccc(C(O)c2ncc(-c3ccccc3F)[nH]2)cc1F` (centres undefined), which “activity, negative = toxicity” value is on record?
**A.** The value was -8.27%.

**Q.** For `C=CCC[C@H](CCCCC)OC(=O)/C=C/[C@H](O)[C@@H](O)C[C@@H](O)CC=C`, which “activity, negative = toxicity” value is on record?
**A.** The value was -19.9%.

**Q.** Which “activity, negative = toxicity” value does the source give for `CCCc1ccc(S(=O)(=O)N2CCN(C(=O)c3cc(C)on3)CC2)cc1` here?
**A.** Its value is -0.945%.

**Q.** Which “activity, negative = toxicity” value does the source give for `Nc1nc(CSc2nnnn2-c2ccccc2)nc(Nc2ccccc2)n1` here?
**A.** The value was -11%.

**Q.** With `COc1cc(/C=C/C(=O)N2c3ccccc3Sc3ccc(C(F)(F)F)cc32)cc(OC)c1OC` as the compound, how does the “activity, negative = toxicity” value read?
**A.** Its value is 4.35%.

**Q.** With `CCn1c(C(O)c2cc(OC)ccc2OC)nc2ccccc21` (centres undefined) as the compound, how does the “activity, negative = toxicity” value read?
**A.** Its value is 2.43%.

**Q.** For `CC(C)C[C@H](NC(=O)Nc1cccc(C(F)(F)F)c1)C(=O)O`, which “activity, negative = toxicity” value is on record?
**A.** The value was 7.1%.

**Q.** For `CC1=C(C(=O)N2CCOCC2)CC(CC(=O)NCc2ccco2)C(=O)N1Cc1ccc(F)cc1` (centres undefined), which “activity, negative = toxicity” value is on record?
**A.** Its value is -4.3%.
